By inhibition is commonly meant the drop in the measured response relative to a control, in per cent.

In all, about 47,000 compounds went through this assay and about 2,500 (5.3%) were called active. The sample holds actives, similar compounds and a random draw of the others, so the mix is not that of the screen. Unmarked numbers belong to inactive results. No stated cut-off is given here; in the data, active means inhibition above about 30%; inactive means the rest.

In the test the target is Ubiquitin carboxyl-terminal hydrolase 30 (Homo sapiens) (UniProt Q70CQ3). In words: blocks human USP30 ubiquitin-rhodamine cleavage (AID 1645860). To be noted: purified USP30, Ub-rhodamine cleavage fluorescence; at 25 µM; stronger effect = higher value.
Sequence of Ubiquitin carboxyl-terminal hydrolase 30 (Homo sapiens) (Q70CQ3 whole entry, looked up): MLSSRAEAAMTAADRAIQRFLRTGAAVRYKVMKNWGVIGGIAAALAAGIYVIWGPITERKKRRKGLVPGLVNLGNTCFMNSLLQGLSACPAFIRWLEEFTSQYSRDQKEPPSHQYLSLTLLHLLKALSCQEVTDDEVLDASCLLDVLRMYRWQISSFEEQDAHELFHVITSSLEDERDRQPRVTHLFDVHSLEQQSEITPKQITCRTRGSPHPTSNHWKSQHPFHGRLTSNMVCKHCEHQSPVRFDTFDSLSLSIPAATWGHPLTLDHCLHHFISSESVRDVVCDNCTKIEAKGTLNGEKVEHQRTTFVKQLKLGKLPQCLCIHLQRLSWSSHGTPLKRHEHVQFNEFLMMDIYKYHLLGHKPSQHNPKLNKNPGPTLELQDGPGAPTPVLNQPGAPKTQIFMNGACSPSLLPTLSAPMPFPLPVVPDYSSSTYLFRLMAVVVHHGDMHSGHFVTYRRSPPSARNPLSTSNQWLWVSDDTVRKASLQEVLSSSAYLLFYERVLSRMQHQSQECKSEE
For the compound `CC(C)c1noc(-c2ccc(-n3cnc(C(=O)NC4CC4)c3)nc2)n1`, the inhibition was 1.32%.

As to `Cc1ccc(S(=O)(=O)CC(=O)Nc2sc(C)c(C)c2C(N)=O)cc1`, the inhibition was -97.7%.

For `Cc1nn(-c2cccc(F)c2)c2c1c(C)c(CCC(=O)NCc1ccccn1)c(=O)n2C`, the inhibition was 58.6% (active).

`CCOc1ccc(Nc2nc(O)c(CC(=O)Nc3cccc(C)c3)s2)cc1`: the inhibition was 33.8% (active).

As for `Cc1ccc(-n2c(SCC(=O)N3CCOCC3)nnc2-c2cc3ccccc3o2)cc1`, the inhibition is -10.7%.

On to `Cc1c(-c2nn3c(-c4ccco4)nnc3s2)cccc1[N+](=O)[O-]`, for which the inhibition is -45.6%.

For the compound `CCCN1CCN(Cc2nc(-c3ccc(N4CCCCCC4)nc3)no2)CC1`, the inhibition was -26.8%.

Regarding `CCOc1ccc(CC(=O)N2CCN(c3ccc(OC)nn3)CC2)cc1`, the inhibition was -11.9%.

Turning to `CCn1nnc2c1C(COC)CN(C(=O)CC1=CCCCC1)C2` (stereo unspecified), the inhibition is -64.1%.

Take `CC1CCCN(C(=O)c2cc(S(=O)(=O)N3CCCCC3)ccc2Cl)C1` (stereo unspecified): the inhibition was 8.5%.

With `CC(C)[C@H](NC(=O)N1CCn2c1nc1ccccc12)C(=O)NC1CC1`, the inhibition is 16%.

In the case of `CC(C)Cc1nc2sc3c(NCc4ccco4)ncnc3c2c2c1CCC2`, the inhibition is -21.1%.

With `COc1ccc2ncc(S(=O)(=O)c3ccccc3)c(Nc3ccc(F)cc3)c2c1`, the inhibition is 38.4% (active).

Regarding `CC(C)Cc1cc(C(=O)N2CCN(C)CC(C(N)=O)C2)on1` (stereo unspecified), the inhibition is 16.9%.

On to `CCN1CCN(c2ccc(NC(=O)c3cccc(C)c3)cn2)C1=O`, for which the inhibition is -23.3%.

Take `O=C(Nc1cc(C(F)(F)F)ccc1-n1cnc2ccccc21)c1ccc(S(=O)(=O)N2CCCCC2)cc1`: the inhibition is 32.6% (active).

In the case of `Cc1cc(F)ccc1NC(=O)Cc1n[nH]c(Cc2ccccc2)n1`, the inhibition is -13.4%.

Take `CN(c1ccccc1)c1nc(=O)n(CC(=O)Nc2ccc3c(c2)OCCO3)c2ccccc12`: the inhibition is 42.3% (active).

For the compound `COc1cn(CC(=O)Nc2cccc(C)c2)c(CSc2ccc(C)cc2)cc1=O`, the inhibition was -0.0406%.

As to `COc1cccc(Nc2nc(N3CCCCC3)nc3c2cnn3C)c1`, the inhibition was -24.2%.

`COc1ccccc1NC(=O)c1cccc(S(=O)(=O)N2CCc3ccccc32)c1`: the inhibition was -7.37%.

For the compound `O=C(CN1CCCC1c1ccc2c(c1)OCCCO2)NCCc1ccccc1F` (stereo unspecified), the inhibition was -52%.

Take `CCN(C(=O)COc1cccnc1[N+](=O)[O-])c1ccccc1`: the inhibition was -14.2%.

Turning to `CN1C(=O)C(C)(C)COc2ccc(NS(=O)(=O)c3ccccc3Cl)cc21`, the inhibition was 0.732%.

On to `CNC(=O)N1CCC(n2c(C)nc(C(=O)Nc3cccc(OC)c3)c2C)CC1`, for which the inhibition was 2.54%.

As to `Cn1c(=O)c2c(ncn2CC(=O)OCc2cccc([N+](=O)[O-])c2)n(C)c1=O`, the inhibition is 13.8%.

For the origin of these results see PubChem BioAssay AID1645860 (Buhrlage Lab, Dana-Farber Cancer Institute and Novartis …, 2021).
